High-throughput results deposited in PubChem BioAssay by several laboratories.
HSF1 inhib – HSF1 inhibition. activity change, negative = inhibition, % at 7.5 µM (by protocol). actives 0.77% (n = 300,000). NIH3T3-HGL HSE-luciferase, MG132-induced, luminescence 8 h; active compounds read low;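 active means more than half of replicate wells show activity change below -50%, luminescence cut by over half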;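 further: luciferase reports HSF-1 transcriptional activity via heat shock element; 0% = median of DMSO wells and -100% = zero luminescence signal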
TWEAK Fn14 block – inhibitors of TWEAK-Fn14 interaction signaling. AID 1159606. actives 2% (n = 360,000). inhibition, % at 10 µM. TWEAK-stimulated Fn14 reporter cells, luciferase luminescence, 8 h; in the data active means inhibition above about 50%
TROY NFkB inh – inhibitors of TROY-dependent NF-kB signaling. Q293 LMP1-TROYcd NF-kB luciferase reporter, 4 h. inhibition, % at 10 µM. actives 0.98% (n = 360,000). AID 1347056;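 active means compounds whose plate-normalised and pattern-corrected inhibition of the luciferase reporter signal at the single screening dose is 50% or more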
EBV LMP1 NFkB – inhibitors of Epstein-Barr LMP1-induced NF-kappaB reporter; inhibition, % at 12.5 µM; LMP1-induced NF-kappaB luciferase reporter cells, luminescence; actives 0.69% (n = 350,000); in the data active means inhibition above about 41%;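 further: 0% = neutral control wells and 100% = reference inhibitor control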
HSF1 activator – increases HSF-1 driven luciferase reporter signal. actives 1.7% (n = 300,000). AID 504408. NIH3T3-HGL HSF-1 luciferase reporter, MG132, 8 h; 100% = twice DMSO control signal. activation, % at 9 µM;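 active means mean replicate activation of at least 50% with a set share of replicates each reaching 50%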;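 further: 0% = median of the neutral control wells and 100% = twice that signal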
HSP90 refold inh – blocks HSP90-mediated luciferase refolding in reticulocyte lysate | Rabbit reticulocyte lysate, luciferase refolding luminescence, 3 h | inhibition, % at 5.6 µM | actives 0.91% (n = 290,000) | AID 1789;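 active means inhibition above the screen-wide mean plus 3 SD, computed separately per campaign, cut at about 16% in these data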;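 further: 0% = DMSO wells and 100% = 60 µM geldanamycin wells; inhibitors lower the luminescence because luciferase stays unfolded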
The depositor's hits bear a star; u = inconclusive; x = not tested or not shown. Compounds with a hit are over-represented: about 4.7% of the library has one in this group of screens.

SMILES	HSF1 inhib	TWEAK Fn14 block	TROY NFkB inh	EBV LMP1 NFkB	HSF1 activator	HSP90 refold inh
O=C(NCc1cccc(F)c1)c1[nH]c(C(F)(F)F)nc1-c1ccccc1	x	13	11	x	x	x
Cc1noc(C)c1C(=O)Nc1nc2ccc(Cl)cc2s1	15	0	2	-13	9	-1
Cc1ccc(C(=O)Oc2coc(CSc3nnc(NC(=O)C4CC4)s3)cc2=O)cc1C	x	44	82*	-3	x	4
CCC(C)N(CC(=O)Nc1cccc(C)c1C)C(=O)CCl (stereo not given)	-4	60*	8	37	11	6
COc1ccc(/C=C/C(=O)N(C(C)C)C(C)C)cc1Br	55	-30	-22	13	99*	-1
O=C(COc1ccc(Cl)cc1)NCCN1CCCC1	1	23	13	2	0	-3
CCCCc1c(C)nc2ccc(Br)cc2c1SCCC#N	-2	x	x	x	-8	2
C=CCNC(=S)Nc1ccc2nsnc2c1	6	-13	-45	1	10	-1
COc1c2ccccc2nn1C(C)C	x	12	1	x	x	x
CC(=O)Oc1c(Cl)cc(Cl)cc1/C=C/c1ccc2ccccc2n1	119	38	-6	-11	161*	-3
COc1ccc(/C=N/Nc2nncn2N)cc1Br	47	-36	1	4	78*	0
CC(=O)OCC(C)n1[nH]c2ccccc2c1=O (stereo not given)	x	-3	-13	x	x	x
CCOc1ccc(/C=C/C(=O)Nc2ccc(C(N)=O)cc2)cc1OC	1	-9	6	9	0	2
CCOC(=O)CC1NCCc2c1[nH]c1ccc(OC)cc21 (stereo not given)	16	7	-14	4	58*	5
Cc1cc(C)cc(NC(=O)c2ccc([N+](=O)[O-])o2)c1	41	22	-13	-26	u	8
Cc1cc(F)ccc1S(=O)(=O)N(C(=O)c1ccncc1)c1ccc(OC(=O)c2ccncc2)cc1	-3	56*	62*	-12	-6	2
C/C(=N/NC(=O)c1cc2ccccc2cc1O)c1ccco1	95	11	3	-5	93*	2
O=C(N/N=C/c1cn(-c2ccccc2)nc1-c1cc2ccccc2o1)c1c[nH]c2ccccc12	6	12	48	-54	25	2
COc1ccccc1Cc1c(-c2cccc(Cl)c2)nc2ccc(Br)cn12	x	9	-36	x	x	x
O=C(O)CCSc1ncnc2sc(-c3ccccc3)cc12	-64*	86*	63*	31	-65	12
CCCNC(=O)C1(C)CCN(C(=O)c2sccc2C)C1 (stereo not given)	x	-15	2	x	x	x
CSc1ccc(-c2nc(CSCC(=O)NCCCN3CCCC3=O)c(C)o2)cc1	7	3	-10	4	-22	3
CCOC(=O)C1=CCC(c2ccccc2C)N(S(=O)(=O)c2ccc(C)cc2)C1 (stereo not given)	x	-3	9	x	x	x
COC(=O)c1ccc2c(=O)n(CC3CCCO3)c(SCC(=O)Nc3ccccc3Cl)nc2c1 (stereo not given)	5	7	-53	-4	16	-5
Cc1nc(NC(C)c2ccccc2)sc1C(=O)Nc1ccccc1 (stereo not given)	-87*	4	6	-6	-89	2
SMILES	HSF1 inhib	TWEAK Fn14 block	TROY NFkB inh	EBV LMP1 NFkB	HSF1 activator	HSP90 refold inh
COc1ccc2c(c1)c(/C=N/Nc1nc3ccccc3[nH]1)c(C)n2C	213	88*	54*	-4	206*	6
C[C@@H]1CN([C@@H](C)CO)C(=O)CCCn2nncc2CO[C@H]1CN(C)C(=O)c1ccncc1	x	28	13	-4	x	x
Cc1cc2nc(-c3ccc(SCc4ccc(C#N)cc4)nc3)[nH]c2cc1C	x	58*	47	-3	x	4
CC(C)C[C@H]1CN(CCCC[C@H]2CNC(=O)C(=O)N2CCc2ccccc2)C(=O)C(=O)N1CCc1ccccc1	x	-14	2	x	x	x
COc1ccc(Cl)cc1C(=O)NC1CC(C)(C)NC(C)(C)C1	x	-5	2	5	x	x
O=C(Nc1ccccc1)C1Cc2c(-c3ccc4c(c3)OCO4)ccnc2O1 (stereo not given)	x	-3	6	x	x	x
COc1ccc(Cn2cc(CN3CC(N4CCN(CCN(C)C)CC4)CS3(=O)=O)nn2)cc1 (stereo not given)	x	-1	-6	x	x	x
O=[N+]([O-])c1cccc(-c2cc(-c3cc(Br)ccc3O)[nH]n2)c1	-6	84*	33	5	8	0
C=C1C(=O)O[C@@H]2C[C@@H](C)[C@@H]3C=CC(=O)[C@@]3(C)[C@@H](OC(C)=O)[C@H]12	-86*	x	x	x	-87	x
O=C1NC[C@H](c2ccccc2)OC(=O)[C@H](Cc2ccc(F)cc2)C/C=C\C[C@H]1CC(=O)N(CCO)Cc1ccccc1	x	26	13	8	x	x
CN(C)S(=O)(=O)c1ccc(-c2csnn2)s1	-86*	-2	-5	-2	-89	3
O=C(CCCc1ccccc1)Nc1cccc([N+](=O)[O-])c1	4	-21	-46	-21	16	-5
Clc1ccc(OCc2nnc3n2N=C(c2ccc4c(c2)OCCO4)CS3)c(Cl)c1	-13	53*	60*	12	-10	-1
Nc1ncnc2c1ccn2[C@H]1CN(Cc2ccc3c(c2)OCO3)C[C@@H](COC(=O)c2ccccc2)O1	x	-6	1	x	x	x
CCOC(=O)c1ccc(NC(=S)NC(=O)C2CCCC2)cc1	-74*	-29	-34	2	-80	2
COc1cc(/C=C(\C#N)c2nc3ccc(C)cc3[nH]2)cc([N+](=O)[O-])c1O	x	51*	-23	-64	x	1
CCCCN1/C(=C/c2ccc3ccccc3[n+]2CC)Sc2ccccc21	11	66*	26	52*	57*	-1
Nc1ccc(-c2nc3ccccc3o2)cc1	20	18	-42	-2	25	17*
O=C(NCc1ccncc1)c1cccc(S(=O)(=O)NCc2ccccc2)c1	1	8	-9	3	5	-4
Cc1ccc2c(CC(=O)N3CCc4ccccc43)coc2c1	76	-23	-18	-44	77*	0
COc1cccc(C(O)c2ncc(-c3ccc(Cl)cc3)[nH]2)c1 (stereo not given)	x	-20	-4	x	x	x
COCCCNC(=O)C[C@@H]1C[C@@]2(C(=O)OC)CCCCC=C2N(Cc2ccc(Cl)cc2Cl)C1=O	x	5	4	x	x	x
CC(C)c1ccc(NC(=O)C2(C)Cc3c(-c4ccc(C(N)=O)cc4)ccnc3O2)cc1 (stereo not given)	x	-202	-34	x	x	x
Cc1ccc(S(=O)(=O)NC(C)(C)CSc2nncn2N)cc1	-77*	-23	9	-5	-83	-2
O=C(NCC1CCCO1)c1cccc(S(=O)(=O)Nc2ccccc2Cl)c1 (stereo not given)	x	8	6	5	x	x
